# SUMO Mot1 rescue: SUMOylation pathway inhibition by Mot1-301 growth rescue; hit rate 1% among 320,000; S. cerevisiae Mot1-301 growth rescue, ATP luminescence, 38.5C; percent above DMSO median, 100 means doubled; growth rescue, % at 18.8 µM; AID 2716;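 active = every valid replicate shows activation above 250% relative to neutral control wells; inactive = the rest, any valid replicate at or below 250%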;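 also: OY570 slx delta 5 strain wells were the positive control but not used for scaling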
# Efflux pump inh: antifungal efflux pump inhibition, Nile Red retention. inhibition, % at 10 µM. AID 485275. hit rate 0.44% among 330,000. S. cerevisiae Candida pump triplex;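 active = plate passing quality check with inhibition over a set limit, or well fluorescence over plate mean plus 4 SD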;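 also: Nile Red retained in pooled yeast measured as flow cytometry median fluorescence; 0% = buffer negative control and 100% = Enniatin B positive control; higher means more Nile Red kept so more efflux inhibition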
# VLA-4 inh: inhibition in a human VLA-4 binding assay. P13612. VLA-4 expressing cells, ligand binding flow cytometry. inhibition, % (about 7 µM as worked out from the volumes in the protocol). hit rate 0.2% among 330,000. AID 2557; in the data active = inhibition above about 50%
# ALR inh: inhibitors of human sulfhydryl oxidase ALR; purified ALR, DTT oxidation, H2O2 HRP-luminol luminescence; inhibition, % (no concentration beside the values); hit rate 3.8% among 290,000; AID 485317;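 active = mean replicate inhibition above about 79%, with every replicate also reaching it, limit read from the data; inconclusive = only one of the two criteria met; inactive = mean below limit and not every replicate reaching it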
# AHR activator: human AHR activation | activation, % at 5 µM | AHR-responsive luciferase reporter cells, luminescence | hit rate 2.5% among 320,000; in the data active = activation above about 47%;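 also: 0% = vehicle wells and 100% = reference agonist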
# Target sequence (P35869 whole entry, looked up): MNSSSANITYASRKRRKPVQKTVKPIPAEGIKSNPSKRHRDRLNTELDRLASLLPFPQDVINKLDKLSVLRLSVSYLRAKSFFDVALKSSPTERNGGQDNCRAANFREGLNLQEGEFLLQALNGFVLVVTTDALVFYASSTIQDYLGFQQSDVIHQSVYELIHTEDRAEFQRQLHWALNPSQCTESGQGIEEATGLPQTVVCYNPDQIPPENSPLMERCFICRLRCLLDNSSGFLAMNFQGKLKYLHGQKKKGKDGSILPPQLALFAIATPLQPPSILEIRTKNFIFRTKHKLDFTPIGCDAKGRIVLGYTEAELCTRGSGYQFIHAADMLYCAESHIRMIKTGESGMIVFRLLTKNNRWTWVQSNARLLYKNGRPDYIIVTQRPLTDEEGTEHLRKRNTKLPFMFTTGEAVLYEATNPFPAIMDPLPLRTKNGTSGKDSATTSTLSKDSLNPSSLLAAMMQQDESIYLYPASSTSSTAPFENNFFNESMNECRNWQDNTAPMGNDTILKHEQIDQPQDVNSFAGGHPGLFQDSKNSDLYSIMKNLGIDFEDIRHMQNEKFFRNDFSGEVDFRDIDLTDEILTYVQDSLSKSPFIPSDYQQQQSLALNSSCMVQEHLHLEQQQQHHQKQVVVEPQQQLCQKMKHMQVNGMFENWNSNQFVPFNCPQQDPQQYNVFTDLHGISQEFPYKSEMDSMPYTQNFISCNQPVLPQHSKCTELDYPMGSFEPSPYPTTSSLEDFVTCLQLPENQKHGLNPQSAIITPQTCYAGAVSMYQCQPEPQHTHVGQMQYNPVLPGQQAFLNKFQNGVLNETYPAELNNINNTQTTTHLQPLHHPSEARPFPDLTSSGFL
# A1 inh: inhibitors of the anti-apoptotic protein A1, read as caspase activation; MEF A1-2A-BIM cells, Caspase-Glo 3/7 luminescence, 3 h; percent of clofoctol response, vehicle zero; caspase activation, % (test concentration not listed); hit rate 0.066% among 330,000;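 active = over half of replicate activation scores above 10%, or exactly half above 10 with the replicate mean above 10; inconclusive = replicate mean below 10 yet half the replicates above 10; inactive = over half of replicates below 10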
# AHR act cf: confirmation of human aryl hydrocarbon receptor activators. shares compounds with AHR activator. human cells, AHR-responsive luciferase reporter, luminescence. activation, % at 9 µM. hit rate 87% among 2,300. AID 2845; in the data active = activation above about 49%;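 also: HepG2 hepatoma cells carrying a DRE-driven firefly luciferase reporter; 0% = vehicle wells and 100% = reference agonist wells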
# PXR counter: counter-screen for AHR activators: human PXR activators. AID 434939. hit rate 88% among 2,300. activation, % at 11.6 µM. cell-based PXR reporter, luciferase luminescence. shares compounds with AHR activator; in the data active = activation above about 11%;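 also: human hepatoma DPX-2 cells expressing full-length human PXR; 0% = DMSO and 100% = reference agonist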
# Active calls of the source: *; i = inactive; ? = inconclusive; . = not tested or not shown. Most compounds without a hit are left out; they make up all but 7.2% or so of the library.
SMILES,SUMO Mot1 rescue,Efflux pump inh,VLA-4 inh,ALR inh,AHR activator,A1 inh,AHR act cf,PXR counter
Cc1nc(SCc2nc3c(F)cccc3[nH]2)c2oc3ccccc3c2n1,18,0,-2,-5,80*,0,80*,40*
CCCCNC(=S)Nc1ccc2[nH]c(=O)[nH]c2c1,4,0,13,68,3,0,.,.
c1ccc(-c2cc3c(-n4cccc4)ncnc3o2)cc1,91,0,-3,5,86*,0,105*,23*
Cc1cc(NC(=O)c2ccccc2-c2ccccc2)ccc1Br,156,0,13,.,94*,0,93*,153*
COc1cccc(/C=N/NC(=O)c2cc3c(OC)ccc(OC)c3[nH]2)c1O,-7,0,36,12,84*,2,21,10
Cc1cccc(-n2c(-c3ccc(Br)o3)n[nH]c2=S)c1,-4,0,3,61,-1,1,.,.
CC1CCCC(NC(=O)COC(=O)c2ccc3c(c2)OCCO3)C1C (centres undefined),-18,0,20,8,-2,0,.,.
Cc1ccc(Nc2nc(N)c([N+](=O)[O-])c(N3CCOCC3)n2)cc1,-1,-1,3,.,81*,0,77*,22*
COc1ccc(Br)cc1C(=O)Nc1ccccc1-c1ccccc1,0,1,5,2,82*,0,76*,13*
Cc1cc(/C=N\NC(=O)COc2cccc3cccnc23)c(C)n1-c1ccccc1,42,0,4,-3,25,0,.,.
Cc1noc2ncnc(Sc3c(Cl)cccc3Cl)c12,.,0,-20,0,9,0,.,.
CCN1/C(=C2\SC(=S)N(Cc3ccccc3)C2=O)Sc2ccccc21,-14,0,1,.,10,?,.,.
Cc1cccc(-n2cc(-c3ccc([N+](=O)[O-])cc3)[nH]c2=S)c1,1,0,-14,.,25,-1,.,.
Cc1cnc(NC(=O)c2c(Cl)cnn2C)s1,-8,0,-4,-16,88*,1,93*,.
C[C@H](NC(=O)[C@@H]1CSC2c3ccccc3C(=O)N21)C(=O)NCCc1ccccc1 (some centres undefined),10,1,25,-3,124*,0,107*,59*
CC(C)COc1ccc(C(=O)OCCN2CCOCC2)c(O)c1,3,0,-3,7,2,0,.,.
COc1ccc(-c2cn[nH]c2-c2ccc(OCc3ccc([N+](=O)[O-])cc3)cc2O)cc1OC,-6,0,-9,4,14,0,.,.
Cc1c(Nc2nc(C(F)(F)F)nc3ccccc23)c(=O)n(-c2ccccc2)n1C,5,0,14,-29,11,1,.,.
C/C(=N/NC(=O)Nc1ccccc1)c1ccc(C)cc1,-10,0,10,-5,105*,0,76*,20*
COc1cccc(-c2nn(C)c3sc(C(=O)NCc4ccco4)cc23)c1,-4,0,7,0,95*,0,130*,44*
Brc1cccc2sc(N3CCN(c4ccccc4)CC3)nc12,-11,0,5,5,91*,0,108*,18*
O=C(CCl)Nc1cccc(-c2cnc3ccccc3n2)c1,48,0,-33,-12,118*,-1,29,9
COc1cc2c(C(=O)N3CCN(C)CC3)c(C)oc2cc1Br,-13,0,10,-10,2,0,.,.
O=C(OCC1CC(c2ccccc2)=NO1)c1ccco1 (centres undefined),99,0,7,0,-2,1,.,.
Cc1nn(-c2ccccc2)c(C)c1NC(=O)COC(=O)Cc1ccccc1F,-10,0,3,2,3,0,.,.
Cc1cccc(C)c1NC(=O)/C(C#N)=C/c1ccc(-c2ccc(C(=O)O)cc2)o1,-6,0,1,1,2,0,.,.
